From PubChem BioAssay
LmPK inh: inhibitors of Leishmania mexicana pyruvate kinase; Q27686; purified LmPK, Kinase-Glo ATP luminescence, 1 h; Potency, µM (doses to about 57.5 µM), inactives show at the top dose activity change, negative = inhibition, usual class: inhibitors; 0.37% of 290,000 active; AID 1721
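qHTS format; LmPK 0.1 nM; substrates PEP 0.5 mM and ADP 0.1 mM. One-hour room-temperature incubation, then coupled luciferase luminescence; 0.5 nM enzyme wells mark activation.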
Sm TGR block: blocks Schistosoma mansoni thioredoxin glutathione reductase; Q962Y6; purified TGR, DTNB reduction, TNB absorbance 405 nm; Potency, µM (top dose mostly 114 µM), for the others: top-dose activity change, negative = inhibition, usual class: inhibitors; 3% of 360,000 active; note: nearly all actives have a fitted effect of over 60% in size
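First, TGR (20 nM dispensed) and NADPH were mixed with compound. Second, a 15 min room-temperature incubation followed. Third, further NADPH and then DTNB were added to start the reaction. Finally, TNB absorbance was monitored kinetically.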
FBPA Giardia inh: inhibitors of Giardia lamblia fructose-1,6-bisphosphate aldolase; A8B2U2; AID 2451; purified Giardia FBPA; 0.71% of 290,000 active; Potency, µM (titrated, usually from 59.6 µM), for the others: top-dose activity, negative = inhibition, usual class: inhibitors; note: nearly all actives have a fitted effect of over 55% in size
Target sequence (A8B2U2 whole entry, looked up): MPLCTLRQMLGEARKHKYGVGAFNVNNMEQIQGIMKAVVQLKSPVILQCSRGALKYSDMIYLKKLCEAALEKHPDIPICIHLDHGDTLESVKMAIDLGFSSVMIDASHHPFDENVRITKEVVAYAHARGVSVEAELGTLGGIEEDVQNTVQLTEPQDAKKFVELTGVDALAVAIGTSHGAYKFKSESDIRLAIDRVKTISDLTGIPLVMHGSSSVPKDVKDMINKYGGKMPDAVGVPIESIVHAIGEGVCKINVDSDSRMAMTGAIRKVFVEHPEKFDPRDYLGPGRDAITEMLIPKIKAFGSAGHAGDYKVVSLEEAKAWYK
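Giardia FBPA (40 nM reagent) was preincubated 10 min at RT with compound (up to 57.5 uM final), then substrate plus GAPDH/TPI/NAD/arsenate coupling system with diaphorase/resazurin was added; resorufin fluorescence (525/598 nm) was read after 20 min.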
RE007 growth inh: less growth of the S. pombe RE007 Vpr strain | S. pombe RE007 Vpr strain, BacTiter-Glo ATP luminescence, 24 h | Potency, µM (titrated, usually from 92.2 µM), for the others: top-dose activity change, negative = less growth, most hits filed as inhibitors | 0.21% of 360,000 active; active = well fitted falling curve with a large enough effect; inconclusive = small, poorly fitted or top-dose-only effect; inactive = no such curve, though single readings can be large or run the other way; note: nearly all actives have a fitted effect of over 50% in size
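Fission yeast RE007 carrying one integrated HIV-1 vpr copy, seeded at OD 0.01 in PMG+AL medium with 23 nL pinned compound. Grown 24 h at 30 degrees; viability read by BacTiter-Glo luminescence after 5 min.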
TbPYK inhibitor: inhibitors of Trypanosoma brucei pyruvate kinase; Q57TT1; TbPYK enzyme, Kinase-Glo Plus ATP luminescence, 45 min; Potency, µM (top dose mostly 76.8 µM), inactives show at the top dose activity, negative = inhibition, actives largely listed as inhibitors; 0.12% of 410,000 active; AID 624173; note: nearly all actives have a fitted effect of over 50% in size
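Activity of T. brucei pyruvate kinase was followed by Kinase-Glo Plus luminescence after the enzyme reacted 45 min at room temperature with 130 uM ADP (final) and substrate. Test compounds were added before ADP at multiple concentrations.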
* marks the source's active call; other numbers are inactive results; ? = inconclusive; / = no result given. In the library only some 3.3% were active in any assay of this set; here they are far more common. Unless noted, calls come from the whole dose curve; as a rule, active = well fitted curve in the direction sought with a large enough effect; inconclusive = small, poorly fitted or top-dose-only effect, or another doubt; inactive = no such curve, though single readings can be large; an effect the other way counts as inactive or inconclusive. % is set by controls: 0 for no effect and ±100 for the full control effect; potency is the fitted concentration of half-maximal effect.

SMILES	LmPK inh	Sm TGR block	FBPA Giardia inh	RE007 growth inh	TbPYK inhibitor
Brc1ccc(OCCN2CCOCC2)cc1	-4%	-3%	?	-7%	-2%
Cc1ccc(-n2nnnc2C(Cl)(Cl)c2nnnn2-c2ccc(C)cc2)cc1	-17%	18µM*	2%	2%	?
COc1ccccc1N1C(=O)C=C(Sc2nc(C)cc(C)n2)C1=O	?	1µM*	-22%	9%	5µM*
Cc1ccc(-c2nn3c(C)nnc3s2)cc1NC(=O)c1ccc(Br)o1	5%	50µM*	2%	2%	0%
Cc1c(C(=O)N2CCOCC2)c(S(=O)(=O)Nc2cccc(F)c2)c(C)n1C	5%	15%	7%	-2%	6%
Cc1ccc(/C=C2\C(=O)NC(=O)N2C)o1	-1%	35µM*	-28%	-1%	-25%
CCOC(=O)c1cc(-c2ccc(C)cc2)n(CC(=O)Nc2ccc(OC)cc2OC)c1C	/	1%	/	/	1%
CCOc1ccc(S(=O)(=O)NCC(c2ccco2)S(=O)(=O)c2ccc(F)cc2)cc1 (stereo unspecified)	/	0.32µM*	/	/	0%
Cc1ccccc1-c1noc(-c2ccc(O)cc2)n1	14µM*	-10%	4%	?	-28%
O=C1NC(=O)/C(=C/c2ccc(N3CCOCC3)o2)N1	3%	11µM*	?	0%	-10%
Cc1ccc(-c2cc(-c3ccc(C)o3)nc(N)c2C#N)cc1	-24%	3.2µM*	?	?	28µM*
N/C(=N\N=C\c1ccc2c(c1)OCO2)c1nonc1N	11µM*	28%	1%	-19%	-17%
Cc1cc2c(cc(C(=O)OC(C(=O)NCc3ccco3)C(C)C)n2C)o1 (stereo unspecified)	3%	0%	1%	-15%	-17%
CC(C)Cn1c([N+](=O)[O-])nc2c1c(=O)[nH]c(=O)n2C	0%	22µM*	?	2%	0%
COc1ccc(CCCC(=O)N/N=C/c2ccc(C)cc2)cc1	-5%	-5%	-12%	2%	1%
CCCCN(C)c1nc(-c2ccco2)c2c(c1C#N)CC(C)(C)OC2	0%	2.8µM*	-14%	-13%	?
N/C(=N\OC(=O)C1CCCCC1)c1ccncc1	-6%	-7%	3%	?	-2%
CCN(CC)/C(Sc1ccccc1)=C(\C(Cl)=C(Cl)Cl)[N+](=O)[O-]	-12%	22µM*	-16%	1%	4%
O=[N+]([O-])c1ccc2c(c1)-c1ccccc1C2O (stereo unspecified)	/	/	/	-2%	16µM*
CCOc1ccc(NC(=O)CN(C)C(=O)c2cc(-c3ccco3)nc3ccccc23)cc1OCC	/	/	/	-12%	6%
N/C(=N\OC(=O)/C=C/c1ccccc1)c1ccccn1	13µM*	/	1%	-23%	-27%
CCc1ccc(C2CC(c3ccco3)=NN2S(C)(=O)=O)cc1 (stereo unspecified)	13µM*	-18%	3%	-23%	-12%
Cc1[nH]c2ccccc2c1C(C#N)(C#N)C1C(=O)c2ccccc2C1=O	-28%	45µM*	10µM*	-19%	2%
COc1cccc2c1C(=O)C=C(C)C2=O	-2%	?	?	?	-10%
Cc1nnc(NC(=O)CCC(=O)NC2CCCCCCC2)s1	-1%	4%	7%	-5%	-1%
SMILES	LmPK inh	Sm TGR block	FBPA Giardia inh	RE007 growth inh	TbPYK inhibitor
CC(=O)Nc1nc(-c2ccccc2)cc(-c2ccco2)c1C#N	/	?	/	4%	0%
CCOc1ccc(N2C(=O)CC(NCCNc3ccc([N+](=O)[O-])cn3)C2=O)cc1 (stereo unspecified)	-2%	7.1µM*	-7%	-19%	-1%
Cn1c(=O)c([N+](=O)[O-])c(-n2ccnc2)c2ccccc21	9%	35µM*	-12%	-2%	-5%
C=C(C)CSc1cc(C)c(C#N)c2nc3ccccc3n12	-5%	3.2µM*	?	-3%	?
COc1ccc(-n2ccn3c(CC(C)(C)CC(=O)O)nnc3c2=O)cc1	/	-2%	/	/	-1%
NC(=O)C1=C[C@@H](c2ccccc2)C[C@@H](OCc2ccc(CO)cc2)O1	3%	50µM*	?	-6%	-1%
CSCCC1NC2(C(=O)Nc3c2ccc(Cl)c3C)[C@@H]2C(=O)N(C3CCCC3)C(=O)[C@H]12 (stereo partly specified)	8%	-5%	-5%	3%	-1%
CCOc1ccc2[nH]c(=O)c(C(c3nnnn3Cc3ccco3)N3CCN(C)CC3)cc2c1 (stereo unspecified)	-6%	?	0.89µM*	6%	-5%
CCN(CC(=O)Nc1c(F)cccc1F)C(=O)CSc1ccccc1	/	0%	/	6%	0%
